Our source for the AC50 and outcome values is PubChem BioAssay (EPA / NIEHS).

The source holds several records for some structures; these can differ, active in one and inactive in another. Activity calls are given as the source filed them. The calls were made as follows: active = hit-call score of the fitted dose curve at least 0.9, where 1 is the maximum; inactive = score below 0.9.

In general, AC50 refers to the midpoint of the concentration-response curve, whichever way the signal moves.

Read-out in test [1]: Interleukin 17F (IL17F), IL17F (gene 112744)
Briefly: BSK_BT_xIL17F: BioMAP Diversity Plus: BT Assay for Interleukin 17F (IL17F) Biomarker Activity (AID 2284243). The following applies: primary human B cells with PBMC. In outline: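 Human PBMC co-cultured with B cells, compound exposure 24 h; secreted IL-17F quantified by Luminex xMAP, referenced to DMSO control. PBMC viability measured in parallel by Alamar Blue reduction.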

Read-out in test [2]: Actin alpha 1 (ACTA1), ACTA1 (gene 58)
The experiment in a line: BSK_MyoF_ACTA1: BioMAP Diversity Plus: MyoF Assay for Actin alpha 1 (ACTA1) Biomarker Activity (AID 2284244). The following applies: primary human lung fibroblasts. The procedure, abridged: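 Cells were exposed to chemical for 24 h before a-SMA levels were quantified by ELISA in human lung fibroblasts. Increases were fitted against DMSO as negative control; parallel SRB staining (0.1% after 10% TCA fixation, 560 nm) assessed cytotoxicity.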

Read-out in test [3]: Interleukin 2 (IL2), IL2 (gene 3558)
The experiment in a line: BSK_BT_xIL2: BioMAP Diversity Plus: BT Assay for Interleukin 2 (IL2) Biomarker Activity (AID 2284245). The following applies: primary human B cells with PBMC. In outline: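 The BT system combines human B cells with peripheral blood mononuclear cells. Twenty-four hours after chemical dosing, secreted IL-2 was measured with xMAP bead technology, and responses were analyzed as increases over DMSO controls.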

Read-out in test [4]: Basic fibroblast growth factor (bFGF), FGF2 (gene 2247)
The experiment in a line: BSK_MyoF_bFGF: BioMAP Diversity Plus: MyoF Assay for Basic fibroblast growth factor (bFGF) Biomarker Activity (AID 2284246). The following applies: primary human lung fibroblasts. The procedure, abridged: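 Chemicals are added to human lung fibroblast cultures and incubated 24 h. bFGF is then measured by ELISA, while parallel cultures receive SRB staining for total protein as a cytotoxicity check. Data are fitted upward against DMSO.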

Read-out in test [5]: Collagen IV, COL4A1 (gene 1282)
The experiment in a line: BSK_MyoF_CollagenIV: BioMAP Diversity Plus: MyoF Assay for Collagen IV Biomarker Activity (AID 2284247). The following applies: primary human lung fibroblasts. The procedure, abridged:
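Human lung fibroblast system, 24 h chemical exposure. Endpoint: Collagen IV by ELISA, upward fit vs DMSO.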

Read-out in test [6]: Monokine induced gamma interferon (MIG), CXCL9 (gene 4283)
Briefly: BSK_KF3CT_MIG: BioMAP Diversity Plus: KF3CT Assay for Monokine induced gamma interferon (MIG) Biomarker Activity (AID 2284248). The following applies: primary human keratinocytes with fibroblasts. In outline: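 Human keratinocyte–foreskin fibroblast co-culture; MIG measured by ELISA 24 h after chemical dosing, fitted upward versus DMSO. Cytotoxicity was assessed in parallel cultures by SRB total-protein staining read at 560 nm.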

Read-out in test [7]: Vascular cell adhesion molecule 1 (VCAM1), VCAM1 (gene 7412)
The experiment in a line: BSK_BF4T_VCAM1: BioMAP Diversity Plus: BF4T Assay for Vascular cell adhesion molecule 1 (VCAM1) Biomarker Activity (AID 2284249). The following applies: primary human bronchial epithelial cells with fibroblasts. The procedure, abridged: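 Cell-surface VCAM-1 quantified by ELISA after 24 h chemical exposure of human bronchial epithelial/dermal fibroblast co-cultures, with SRB staining in parallel wells for cytotoxicity; DMSO baseline, positive-direction fitting.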

Read-out in test [8]: Collagen I, COL1A1 (gene 1277)
Briefly: BSK_hDFCGF_CollagenI: BioMAP Diversity Plus: hDFCGF Assay for Collagen I Biomarker Activity (AID 2284250). The following applies: primary human foreskin fibroblasts. In outline: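 Collagen I ELISA, primary human foreskin fibroblasts, 24 h chemical exposure, DMSO = negative control/baseline, positive fitting direction.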

Read-out in test [9]: Interferon-inducible T-cell alpha chemoattractant (ITAC), CXCL11 (gene 6373)
Briefly: BSK_hDFCGF_ITAC: BioMAP Diversity Plus: hDFCGF Assay for Interferon-inducible T-cell alpha chemoattractant (ITAC) Biomarker Activity (AID 2284251). The following applies: primary human foreskin fibroblasts. The procedure, abridged: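 I-TAC levels were read by ELISA on human dermal foreskin fibroblast primary cultures 24 h after dosing, analysed against DMSO in the positive direction. Cytotoxicity was assessed alongside by sulforhodamine B total-protein staining.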

Read-out in test [10]: Plasminogen activator inhibitor-1 (PAI1), SERPINE1 (gene 5054)
The experiment in a line: BSK_KF3CT_PAI1: BioMAP Diversity Plus: KF3CT Assay for Plasminogen activator inhibitor-1 (PAI1) Biomarker Activity (AID 2284252). The following applies: primary human keratinocytes with fibroblasts. The procedure, abridged: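 Cells (human keratinocytes co-cultured with foreskin fibroblasts) are exposed to test chemical for 24 h. PAI-1 is then measured by ELISA and analysed for signal gain against DMSO.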

Read-out in test [11]: Interleukin-8 (IL8), CXCL8 (gene 3576)
The experiment in a line: BSK_KF3CT_IL8: BioMAP Diversity Plus: KF3CT Assay for Interleukin-8 (IL8) Biomarker Activity (AID 2284254). The following applies: primary human keratinocytes with fibroblasts. The procedure, abridged:
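Human keratinocyte/foreskin fibroblast co-culture dosed 24 h; IL-8 measured by ELISA relative to DMSO. Parallel cultures stained with SRB for total protein to flag cytotoxicity.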

Read-out in test [12]: Plasminogen activator inhibitor-1 (PAI1), SERPINE1 (gene 5054)
Briefly: BSK_MyoF_PAI1: BioMAP Diversity Plus: MyoF Assay for Plasminogen activator inhibitor-1 (PAI1) Biomarker Activity (AID 2284256).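 As to outcome: PAI-1 read 24 h after compound addition.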 The following applies: primary human lung fibroblasts. The procedure, abridged: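 Primary human lung fibroblasts treated with chemical for 24 h; PAI-1 levels quantified by ELISA relative to DMSO. Cytotoxicity was assessed in parallel cultures by SRB total-protein staining (0.1% SRB after 10% TCA fixation, 560 nm).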

Read-out in test [13]: CD69, CD69 (gene 969)
Briefly: BSK_IMphg_CD69: BioMAP Diversity Plus: IMphg Assay for CD69 Biomarker Activity (AID 2284257). The following applies: primary human endothelial cells with macrophages. The procedure, abridged: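 Readout is ELISA for CD69 in primary human venular endothelial cell/macrophage co-culture, taken at 24 h post-dosing. SRB staining of parallel cultures gauged overt cytotoxicity; signal increase versus DMSO defined activity.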

Read-out in test [14]: Eotaxin 3, CCL26 (gene 10344)
The experiment in a line: BSK_BF4T_Eotaxin3: BioMAP Diversity Plus: BF4T Assay for Eotaxin 3 Biomarker Activity (AID 2284258). The following applies: primary human bronchial epithelial cells with fibroblasts. The procedure, abridged: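 ELISA measurement of Eotaxin-3 after 24 h chemical exposure in a bronchial epithelial/dermal fibroblast co-culture, with DMSO as baseline. Parallel SRB staining (0.1% SRB after 10% TCA fixation, 560 nm) flagged overt cytotoxicity.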

Read-out in test [15]: Monocyte Chemoattractant Protein-1 (MCP1), CCL2 (gene 6347)
The experiment in a line: BSK_BF4T_MCP1: BioMAP Diversity Plus: BF4T Assay for Monocyte Chemoattractant Protein-1 (MCP1) Biomarker Activity (AID 2284259). The following applies: primary human bronchial epithelial cells with fibroblasts. In outline: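 MCP-1 ELISA readout taken 24 h after dosing in the BF4T system (bronchial epithelial cells plus dermal fibroblasts). Parallel SRB total-protein staining flagged cytotoxicity; DMSO served as baseline, positive fitting direction.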

Read-out in test [16]: Intercellular Adhesion Molecule 1 (ICAM1), ICAM1 (gene 3383)
The experiment in a line: BSK_BF4T_ICAM1: BioMAP Diversity Plus: BF4T Assay for Intercellular Adhesion Molecule 1 (ICAM1) Biomarker Activity (AID 2284260). The following applies: primary human bronchial epithelial cells with fibroblasts. The procedure, abridged:
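ICAM-1 levels measured by ELISA after 24 h chemical treatment of bronchial epithelial cell/dermal fibroblast co-cultures, read against DMSO baseline. Overt cytotoxicity checked in parallel cultures by sulforhodamine B staining.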

Read-out in test [17]: Interleukin-8 (IL8), CXCL8 (gene 3576)
Briefly: BSK_MyoF_IL8: BioMAP Diversity Plus: MyoF Assay for Interleukin-8 (IL8) Biomarker Activity (AID 2284261). The following applies: primary human lung fibroblasts. The procedure, abridged:
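Human lung fibroblast (MyoF system) cultures dosed for 24 h, then IL-8 measured by ELISA. Response taken relative to DMSO; parallel SRB total-protein staining for cytotoxicity.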

Read-out in test [18]: CD90, THY1 (gene 7070)
Briefly: BSK_BF4T_CD90: BioMAP Diversity Plus: BF4T Assay for CD90 Biomarker Activity (AID 2284262). The following applies: primary human bronchial epithelial cells with fibroblasts. The procedure, abridged:
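CD90 levels by ELISA after 24 h treatment of human bronchial epithelial cell/dermal fibroblast cultures, analysed versus DMSO. Overt cytotoxicity checked in parallel cultures by sulforhodamine B staining.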

Read-out in test [19]: Monocyte Chemoattractant Protein-1 (MCP1), CCL2 (gene 6347)
Briefly: BSK_IMphg_MCP1: BioMAP Diversity Plus: IMphg Assay for Monocyte Chemoattractant Protein-1 (MCP1) Biomarker Activity (AID 2284253). The following applies: primary human endothelial cells with macrophages. The procedure, abridged:
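ELISA readout of MCP-1 at 24 hours in IMphg co-cultures of venular endothelial cells and macrophages, normalised to DMSO; parallel cultures stained with sulforhodamine B for overt cytotoxicity.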

On to `OCCCCC(F)(F)C(F)(F)C(F)(F)C(F)(F)F`, for which, in test [1], the AC50 is 21.7 µM (active). Besides, the result in [1], in test [2], in [3], in [4], in test [5] and in test [6] was inactive. Also, the result in test [7], in test [8], in [9], in [10], in test [11] and in test [12] was inactive. Further, the result in test [13], in test [14], in [15], in test [16], in test [17] and in test [18] was inactive.
Take `CO[Si](C)(CCC(F)(F)C(F)(F)C(F)(F)C(F)(F)C(F)(F)C(F)(F)F)OC`: the result in [1], in [2], in test [3], in test [4], in [5] and in test [6] was inactive. The result in test [7], in test [9], in test [10], in test [19], in [11] and in test [12] was inactive. Also, the outcome in [13], in test [14], in test [15], in [16], in test [17] and in [18] was inactive.
As for `Cc1ccc(O)c(-n2nc3ccccc3n2)c1`, the result in test [1], in [2], in test [3], in test [4], in [5] and in test [12] was inactive. In test [17], the result was inactive.
On to `Cc1ccc(S(=O)(=O)C(I)I)cc1`, for which the AC50 in test [1] was 2.77 µM (active); in [2] it was 7.35 µM (active); in test [3], 4.47 µM (active); in test [4], 12.5 µM (active); in [5], 7.25 µM (active); in test [12], 8.61 µM (active). In addition, the result in test [17] was inactive.
Take `FC(F)(F)C(F)(F)C(F)(F)C(F)(F)C(F)(F)C(F)(F)CC[Si](Cl)(Cl)Cl`: the outcome in test [1], in test [2], in test [3], in [4], in [5] and in [6] was inactive. Besides, the result in test [7], in [9], in test [10], in [11], in test [12] and in test [13] was inactive. Also, the outcome in test [14], in [15], in [16], in [17] and in [18] was inactive.
For `O=C(O)CCC(F)(F)C(F)(F)C(F)(F)C(F)(F)C(F)(F)C(F)(F)C(F)(F)F`, the result in test [1], in [2], in test [3], in test [5], in test [6] and in test [7] was inactive. The result in test [9], in [10], in test [11], in [12], in [13] and in test [14] was inactive. In addition, the outcome in test [15], in test [16], in test [17] and in [18] was inactive. The AC50 in test [3] was 2.38 µM (active); in [11], 4.26 µM (active); in [14] it was 0.726 µM (active); in [15] it was 0.949 µM (active).
With `CCN(CC)c1ccc(N=Nc2ccccc2)cc1`, the AC50 in test [1] is 31 µM (active); in test [2] it was 23.8 µM (active); in [3] it was 32.6 µM (active); in test [5], 9.37 µM (active); in [17], 5.41 µM (active). For the same compound, the outcome in [4] and in test [12] was inactive.
`Cc1cnccn1`: the result in test [1], in test [2], in [3], in test [5], in [12] and in test [17] was inactive.
For the compound `Brc1nc2ccccc2s1`, the result in test [1], in test [2], in [5], in test [12] and in [17] was inactive. The AC50 in test [3] was 0.431 µM (active).
